Most compounds without a hit are left out; they make up all but 4.1% or so of the library.
Beta cell apopt: inhibitors of cytokine-induced beta cell apoptosis, primary screen, luminescence | protection from apoptosis, % (test concentration not listed) | INS-1E cytokine-induced death, ATP luminescence, 48 h; percent of positive-control rescue, neutral wells zero | 300,000 tested, 0.8% active;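 active = Every replicate reaches about 75%, or at least half do and their mean reaches it too, limit read from the data; inconclusive = At least half of replicates reach the limit but their mean does not; inactive = Under half of replicates reach the limit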;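 note: 0% = cytokine-treated negative control wells and 100% = positive control rescue; higher means more ATP so stronger rescue from cytokine killing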
A1 inh: caspase 3/7 activation in MEF A1-2A-BIM cells, primary screen, A1 inhibitor project, cell-based, luminescence, HTS; Caspase-Glo 3/7 luminescence, 3 h; percent of clofoctol response, vehicle zero; caspase activation, % (concentration not given with the values); 330,000 tested, 0.066% active; AID 2462, 2010;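 active = over half of replicate activation scores above 10%, or exactly half above 10 with the replicate mean above 10; inconclusive = replicate mean below 10 yet half the replicates above 10; inactive = over half of replicates below 10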
CSC inhib: cancer stem cell viability inhibitors, primary screen, luminescence. cancer stem cell-like cells viability. inhibition, % at 7.5 µM. 300,000 tested, 1.1% active; in the data active = inhibition above about 75%; inconclusive = no clear call, values can overlap the other calls; tested in HMLE shEcad cells
aSyn 5UTR inh: MLPCN primary screen, SNCA 5' untranslated region | alpha-synuclein 5'UTR reporter, inhibitor activity | inhibition, % (tested at 7.5 µM) | 300,000 tested, 0.82% active | AID 1813, 2009; in the data active = inhibition above about 60%; inconclusive = no clear call, values can overlap the other calls;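 note: H4 neuroglioblastoma cells stably carrying SNCA 5'UTR luciferase fusion; 0% = DMSO wells and 100% = positive control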
Mdm2-MdmX inh: inhibitors of human Mdm2-MdmX association, primary screen, cell-based, luminescence, split luciferase, SaOS-2, uHTS. Protein Mdm4 (Homo sapiens) + E3 ubiquitin-protein ligase Mdm2 (Homo sapiens), …. SaOS-2 split-luciferase Mdm2/MdmX complementation. inhibition, % at 8 µM. 330,000 tested, 3% active;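 active = inhibition of at least 50% at 8 µM in the primary screen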
Mdm2 MdmX conf: Mdm2-MdmX complex disruptors, retested hits, confirmation, luminescence, single concentration. shares compounds with Mdm2-MdmX inh. Mdm2-MdmX binding, luminescent assay. inhibition, % at 8 µM. 10,000 tested, 55% active; in the data active = inhibition above about 40%
FLuc counter: full-length luciferase signal inhibition, confirmation, counter-screen for Mdm2/MdmX interaction inhibitor project, cell-based, single concentration, SaOS-2; shares compounds with Mdm2-MdmX inh; SaOS-2 full-length luciferase counterscreen, luminescence; inhibition, % at 8 µM; 6,200 tested, 77% active; AID 504607, 2011;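 active = mean inhibition at 8 µM reaching about 37%, which flags the compound as non-specific, limit read from the data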;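 note: p53-null SaOS-2 cells with luciferase driven by a doxycycline-inducible promoter; compound on cells about two nights before reading with doxycycline added after day one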
Active calls of the source: *; ? = inconclusive; / = not tested or not shown.

SMILES	Beta cell apopt	A1 inh	CSC inhib	aSyn 5UTR inh	Mdm2-MdmX inh	Mdm2 MdmX conf	FLuc counter
C/C=C1\NC(=O)[C@@H](NC(=O)[C@H](CCc2ccc(O)cc2)NC(=O)[C@H](C)NC(=O)[C@H](O)CO)[C@@H](C)OC(=O)[C@H](C(C)C)NC(=O)[C@H](Cc2ccc(O)cc2)N(C)C(=O)[C@H](Cc2ccccc2)N2C(=O)C(CC[C@H]2O)NC1=O (stereo not given in full)	/	/	/	/	3	/	/
CC1=CC(=O)OC2CC3OC4C[C@@H](C)C5OC6CC7O[C@]8(C)C/C=C\C9OC%10CC%11OC(CC(C)C%12OCCO%12)CC(O)[C@]%11(C)OC%10CC9OC8C[C@]7(C)O[C@]6(C)CCC5OC4C[C@]3(C)OC12 (stereo not given in full)	13	1	/	/	41	/	/
CCCNC(=O)N1[C@H]2CC[C@@H]1C(C(=O)OC)=C(c1cccc(C#N)c1)C2	0	0	7	/	28	/	/
CCCCn1c(O)c(C=NC2CCCCC2N)c(=O)[nH]c1=O (stereo not given)	-3	0	/	3	16	/	/
CC1=NN=C(c2ccc(N)cc2)c2cc3c(cc2C1)OCO3	-4	0	-8	/	5	/	/
CCCCCSc1cc(OC)c(CCN)cc1OC	27	1	7	19	16	/	/
CC(=O)O[C@]1(C)C(=O)OC/C2=C/CN(C)CCC(OC(=O)[C@@](O)(C(C)O)C[C@H]1C)C2=O (stereo not given in full)	-3	1	9	3	-11	/	/
COC(=O)C1=C(c2cc3ccccc3o2)C[C@@H]2CC[C@H]1N2C(=O)NC(C)C	14	0	-8	15	4	/	/
CCn1c(C)c(C(=O)Nc2ccc(OC)cc2)c2cc(OC)ccc21	4	0	6	-86	7	/	/
CCOC(=O)c1c(-c2ccc(OC)cc2)oc2ccc(OC(=O)N(C)C)cc12	3	0	76*	-10	18	/	/
O=C1/C(=C\c2ccccc2)C2OCC=C3CN4CCC56c7ccccc7N1C5C2C3CC46 (stereo not given)	-5	-1	22	-39	71*	51*	70*
C=C1[C@@H](C)[C@H]2[C@H](Cc3ccccc3)NC(=O)[C@]23OC(=O)/C=C/[C@H](O)CCC[C@@H](C)C/C=C/[C@H]3[C@@H]1O	-11	0	50	109*	82*	71*	53*
c1ccc2c(c1)Sc1ccccc1N2CC1CN2CCC1CC2 (stereo not given)	-2	1	10	-23	75*	44*	84*
CCCNC(=O)N1[C@H]2CC[C@@H]1C(C(=O)OC)=C(c1ccc(C(C)=O)cc1)C2	-6	1	-13	/	4	/	/
Clc1ccc(CO/N=C(\Cn2ccnc2)c2ccc(Cl)cc2Cl)c(Cl)c1	88*	1	103*	31	56*	29	/
CCOC(=O)CC(NC(=O)C(Cc1ccc(N(CCCl)CCCl)cc1)NC(C)=O)C(=O)OCC (stereo not given)	17	1	50	38	81*	57*	15
CC(=O)O[C@@H]1/C=C/[C@](C)(O)C[C@@H](C)C/C=C/[C@H]2[C@H](O)C(C)=C(C)[C@H]3[C@H](Cc4ccccc4)NC(=O)[C@@]123	8	0	4	117*	72*	74*	49*
c1ccc2c(c1)OCC(C1=NCCN1)O2 (stereo not given)	/	1	5	-12	57*	16	/
Cc1cccc(N2C(=O)NC(=O)/C(=C\C=C\c3ccco3)C2=O)c1	30	2	?	-131	27	/	/
Cc1nc2ccccc2c(=O)n1-c1cccc(C(F)(F)F)c1	2	1	-4	-4	-16	/	/
CCCCCP(=O)(O)c1ccccc1	1	2	-6	1	-13	/	/
O=C(C[N+]12CCC(CC1)C(CO)C2)c1ccc(Br)cc1 (stereo not given)	-5	-1	-4	-13	-15	/	/
Cc1ccc(-c2cc(-c3ccccc3)cc(-c3ccccc3)[n+]2-c2ccc(C(=O)O)cc2)cc1	-8	0	1	7	1	/	/
Cc1cc(OC(=O)N(C)C)nc(-c2ccc(C)c(Cl)c2)n1	-7	1	5	-11	14	/	/
CCCCn1c(=O)c(C(=O)Nc2ccccc2S(N)(=O)=O)c(O)c2ccccc21	3	0	41	-41	52*	48*	40*
SMILES	Beta cell apopt	A1 inh	CSC inhib	aSyn 5UTR inh	Mdm2-MdmX inh	Mdm2 MdmX conf	FLuc counter
CCCCCn1c(=O)c(C(=O)Nc2cnccn2)c(O)c2ccccc21	73	0	0	98*	52*	48*	51*
CC(=O)O[C@H]1[C@H]2O[C@]23[C@@H]2CC[C@]4(O)C[C@@H](O)CC[C@]4(C)C2CC[C@]3(C)[C@H]1c1ccc(=O)oc1 (stereo not given in full)	0	0	105*	/	85*	64*	48*
CCCCCCCn1c(=O)c(C(=O)Nc2cnccn2)c(O)c2ccccc21	67	-1	70	44	65*	43*	44*
CCCCCCCSc1cc(OC)c(CCN(C)C)cc1OC	-2	0	34	?	74*	29	/
CC12CC[C@H]3[C@@H](CCC4(O)C[C@H](O)CCC34/C=N/NC(=O)Cc3ccccc3)C1(O)CCC2C1=CC(=O)OC1 (stereo not given in full)	-6	-1	8	25	-36	/	/
CCCCn1c(=O)c(C(=O)NCc2ccncc2)c(O)c2ccccc21	-8	1	16	26	51*	20	/
CC(=O)NC(Cc1ccc(N(CCCl)CCCl)cc1)C(=O)NC(C(=O)O)C(C)C (stereo not given)	-12	1	-5	16	7	/	/

Screening data from PubChem.
